These results are taken from the supplement of paper PMC10811239.

This assay concerns LEGO organoid PTCC (PTEN-/-; TP53-/-; CDKN2A-/-; CDKN2B-/-). Briefly: bioluminescence (viable cell) signal fold change after vs before treatment, normalised to DMSO (ratio); higher = more tumour cell growth / less inhibition. The following applies: 10 µM; treatment time 6 days. On the procedure:
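Luc2-labelled iPSC-derived glioblastoma-like organoids (LEGOs, genotypes PT = PTEN-/-;TP53-/-, PTCC = plus CDKN2A/B-/-, PTN = plus NF1-/-) were treated with 10 uM drug for 6 days (applied every other day) at 37 C. Bioluminescence imaging was done before treatment and 2 days after the last dose. BLI signals were normalised to the DMSO control on the same day and then to the pre-treatment signal (N=3).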
As to `CC/C(=C(\c1ccccc1)c1ccc(OCCN(C)C)cc1)c1ccccc1` [Tamoxifen], the bioluminescence is 0.468. The value for `Nc1nc(Cl)nc2c1ncn2[C@H]1C[C@H](O)[C@@H](CO)O1` [Cladribine] was 1.17. `Cl.N=C(N)NC(=O)Cc1c(Cl)cccc1Cl` [Guanfacine hydrochloride]: the bioluminescence was found to be 1.24. Next, `CCN(CC)C(=O)[C@]1(c2ccccc2)C[C@@H]1CN.Cl` [Milnacipran hydrochloride]: 1.02. The value for `CCc1c2c(nc3ccc(OC(=O)N4CCC(N5CCCCC5)CC4)cc13)-c1cc3c(c(=O)n1C2)COC(=O)[C@]3(O)CC.Cl.O.O.O` [Irinotecan hydrochloride trihydrate] was 0.793; that for `C#CCN[C@@H]1CCc2ccccc21.CS(=O)(=O)O` [Rasagiline Mesylate] was 2.02; that for `CNS(=O)(=O)CCc1ccc2[nH]cc(C3CCN(C)CC3)c2c1.Cl` [Naratriptan hydrochloride] was 0.859. The value for `CCOC(=O)OC(C)OC(=O)[C@@H]1N2C(=O)[C@@H](NC(=O)[C@H](N)c3ccccc3)[C@H]2SC1(C)C.Cl` (stereo not given in full) [Bacampicillin hydrochloride] was 1.35; that for `Cc1oncc1C(=O)Nc1ccc(C(F)(F)F)cc1` [Leflunomide] was 1.3. As to `COc1cc(C(=O)NCc2ccc(OCCN(C)C)cc2)cc(OC)c1OC.Cl` [Trimethobenzamide hydrochloride], the bioluminescence stood at 0.906. Next, `CO[C@H]1C[C@@H]2CC[C@@H](C)[C@@](O)(O2)C(=O)C(=O)N2CCCC[C@H]2C(=O)O[C@H]([C@H](C)C[C@@H]2CC[C@@H](OC(=O)C(C)(CO)CO)[C@H](OC)C2)CC(=O)[C@H](C)/C=C(\C)[C@@H](O)[C@@H](OC)C(=O)[C@H](C)C[C@H](C)/C=C/C=C/C=C/1C` [Temsirolimus]: 0.978. As to `CS(=O)(=O)c1ccc(C(=O)Nc2ccc(Cl)c(-c3ccccn3)c2)c(Cl)c1` [Vismodegib], the bioluminescence stood at 2.45. Regarding `COc1ccc2c(c1)c(CC(=O)O)c(C)n2C(=O)c1ccc(Cl)cc1` [Indometacin], the bioluminescence is 1.24. Next, `CS(=O)(=O)CCNCc1ccc(-c2ccc3ncnc(Nc4ccc(OCc5cccc(F)c5)c(Cl)c4)c3c2)o1` [Lapatinib]: 0.878; `Cl.O.O=C1Cc2cc(CCN3CCN(c4nsc5ccccc45)CC3)c(Cl)cc2N1` [Ziprasidone hydrochloride monohydrate]: 1.05; `COc1cc(Nc2c(C#N)cnc3cc(OCCCN4CCN(C)CC4)c(OC)cc23)c(Cl)cc1Cl` [Bosutinib]: 0.731. Next, `C=C/C=C/C[C@@H](C)[C@@H](O)[C@H]1C(=O)N[C@@H](CC)C(=O)N(C)CC(=O)N(C)[C@@H](CC(C)C)C(=O)N[C@@H](C(C)C)C(=O)N(C)[C@@H](CC(C)C)C(=O)N[C@@H](C)C(=O)N[C@H](C)C(=O)N(C)[C@@H](CC(C)C)C(=O)N(C)[C@@H](CC(C)C)C(=O)N(C)[C@@H](C(C)C)C(=O)N1C` [Voclosporin]: 0.723; `NS(=O)(=O)c1cc2c(cc1Cl)N=CNS2(=O)=O` [Chlorothiazide]: 1.63. For the molecule `CNC(=O)c1cc(Oc2ccc(NC(=O)Nc3ccc(Cl)c(C(F)(F)F)c3)cc2)ccn1.Cc1ccc(S(=O)(=O)O)cc1` [Sorafenib tosylate], the bioluminescence stood at 0.343. Consider `Cc1cnc(NC(=O)C2=C(O)c3ccccc3S(=O)(=O)N2C)s1` [Meloxicam], for which the bioluminescence turned out to be 1.15. Next, `S=c1nc[nH]c2nc[nH]c12` [Mercaptopurine]: 1.6; `CCCc1nc(C)c2c(=O)[nH]c(-c3cc(S(=O)(=O)N4CCN(CC)CC4)ccc3OCC)nn12` [Vardenafil]: 1.16; `CN[C@H](CC(C)C)C(=O)N[C@H]1C(=O)N[C@@H](CC(N)=O)C(=O)N[C@H]2C(=O)N[C@H]3C(=O)N[C@H](C(=O)N[C@H](C(=O)O)c4cc(O)cc(O)c4-c4cc3ccc4O)[C@H](O)c3ccc(c(Cl)c3)Oc3cc2cc(c3O[C@@H]2O[C@H](CO)[C@@H](O)[C@H](O)[C@H]2O[C@H]2C[C@](C)(N)[C@H](O)[C@H](C)O2)Oc2ccc(cc2Cl)[C@H]1O` [Vancomycin]: 0.957. The value for `CCCN(CCc1cccs1)[C@H]1CCc2c(O)cccc2C1` [Rotigotine] was 2.02; that for `CNC(=O)c1cc(Oc2ccc(NC(=O)Nc3ccc(Cl)c(C(F)(F)F)c3)cc2)ccn1` [Sorafenib] was 0.105.
